Screens (PubChem)
The list is not random: actives were taken first. Their share in the collection is about 12%.
L3MBTL1 inh = blocks human L3MBTL1 | Q9Y468 | AlphaScreen L3MBTL1–H3K9me1 peptide binding | Potency, µM (top dose mostly 57.1 µM), inactives show at the highest dose activity, negative = inhibition, actives largely listed as inhibitors | 0.66% of 230,000 active; note: % is set by controls: 0 for no effect and ±100 for the full control effect; nearly all actives have a fitted effect of over 60% in size
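AlphaScreen proximity signal between nickel-chelate acceptor and streptavidin donor beads (final 10 ug/mL) reports binding of 50 nM L3MBTL1 to 75 nM biotin-H3 K9me1 peptide; complex incubated with compounds 30 min at room temperature; cefsulodin titration as control.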
JMJD2A Tudor = JMJD2A Tudor domain (human) inhibition | AlphaScreen JMJD2A-Tudor / H3K4me3 peptide binding | Potency, µM (titrated, usually from 114 µM), for the others: top-dose activity change, negative = inhibition, most hits filed as inhibitors | 4.4% of 390,000 active | AID 504339; note: % is set by controls: 0 for no effect and ±100 for the full control effect; nearly all actives have a fitted effect of over 50% in size
HP1b binding inh = HP1-beta chromodomain-methylated histone interaction inhibition. Potency, µM (top dose mostly 114 µM), inactives show at the highest dose activity change, negative = inhibition, actives largely listed as inhibitors. AlphaScreen HP1-beta / biotin-H3K9me3 peptide binding. AID 540317. 0.56% of 390,000 active; note: nearly all actives have a fitted effect of over 70% in size
Target sequence (P83916 whole entry, looked up): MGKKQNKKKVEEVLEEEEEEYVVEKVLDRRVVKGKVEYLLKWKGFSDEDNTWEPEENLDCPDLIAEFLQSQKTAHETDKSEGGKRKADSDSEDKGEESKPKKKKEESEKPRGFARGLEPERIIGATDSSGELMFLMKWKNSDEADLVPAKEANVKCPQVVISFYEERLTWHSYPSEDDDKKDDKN
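HP1-beta protein (50 nM final) preincubated 30 min at room temperature with biotinylated H3(1-18)K9me3 peptide (50 nM) in PBS pH 7.4, 0.01% Tween-20, then compound added for 30 min. AlphaScreen streptavidin donor/nickel chelate acceptor beads (10 ug/mL final), 30 min dark, luminescence read.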
Sfp PPTase inh = blocks B. subtilis Sfp PPTase activity. Q9F4F7. Biochemical Sfp PPTase activity, qHTS. 3.5% of 310,000 active. Potency, µM, without a hit: largest response in the series, negative = inhibition, usual class: inhibitors;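 note: the enzyme is Sfp with the accession as filed and its product quenches rhodamine fluorescence; 0% = enzyme reaction without inhibitor and -100% = no enzyme wells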
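Fluorescence-quenching assay: 15 nM Sfp-PPTase preincubated 15 min at room temperature with compound, then 5 uM rhodamine-CoA and 12.5 uM BHQ-2-labelled YbbR peptide added. Fluorescence (ex 525/em 598 nm) read at start and after 30 min; difference gives rate.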
BAZ2B block = inhibitors of human BAZ2B bromodomain; AlphaScreen BAZ2B-H3K14Ac peptide displacement; Potency, µM (series often up to 114 µM), for the others: top-dose activity change, negative = inhibition, hits mostly inhibitors; 4.4% of 360,000 active; AID 504333; note: % is set by controls: 0 for no effect and ±100 for the full control effect; nearly all actives have a fitted effect of over 60% in size
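AlphaScreen displacement of biotin-H3(5-23)K14Ac peptide (50 nM final) from BAZ2B (50 nM final) in PBS pH 7.4, 0.01% Tween-20; complex preformed 30 min RT, then compounds (top 110 uM) 30 min RT, beads 20 min dark.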
G9a inh = G9a (human) methyltransferase inhibition. Q96KQ7. G9a H3K9 monomethylation, AlphaScreen, 2 h. Potency, µM (doses to about 102 µM), without a hit: at the highest dose activity, negative = inhibition, actives largely listed as inhibitors. 8.8% of 350,000 active. AID 504332; note: % is set by controls: 0 for no effect and ±100 for the full control effect; nearly all actives have a fitted effect of over 75% in size
Target sequence (Q96KQ7 913-1193 limits assumed): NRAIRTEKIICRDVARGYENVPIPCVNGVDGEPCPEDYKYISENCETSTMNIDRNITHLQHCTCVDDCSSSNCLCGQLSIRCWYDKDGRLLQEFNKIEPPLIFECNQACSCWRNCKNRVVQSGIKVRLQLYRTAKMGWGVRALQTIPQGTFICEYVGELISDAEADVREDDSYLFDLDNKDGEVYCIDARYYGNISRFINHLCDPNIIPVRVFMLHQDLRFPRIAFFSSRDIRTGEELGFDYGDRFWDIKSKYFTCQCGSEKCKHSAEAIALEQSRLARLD
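AlphaScreen detection with an anti-monomethyl H3K9 antibody quantified product after a 2 h room-temperature reaction containing 500 nM biotinylated H3K9 peptide, 20 µM SAM and 20 nM enzyme, which had been preincubated 15 min with compound.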
* marks the source's active call; other numbers are inactive results; ? = inconclusive; . = no result shown; [ ] = dose if it differs, or a comment. Calls come from the whole dose curve; as a rule, active = well fitted curve in the direction sought with a large enough effect; inconclusive = small, poorly fitted or top-dose-only effect, or another doubt; inactive = no such curve, though single readings can be large; an effect the other way counts as inactive or inconclusive. Potency is the fitted concentration of half-maximal effect.

SMILES | L3MBTL1 inh | JMJD2A Tudor | HP1b binding inh | Sfp PPTase inh | BAZ2B block | G9a inh
Cc1ccc(S(=O)(=O)Cn2nnnc2CN2CCOCC2)cc1 | -5.8% | -9.6% | 51.4% | 13.1% | -33.5% | -9.9%[59 µM]
O=C(O)c1ccccc1-c1ccc(C(F)(F)F)cc1 | . | . | . | 14.4% | . | 0.9%[12.7 µM]
CC1Cc2ccccc2N1C(=O)c1ccc(N2CCCCC2)c([N+](=O)[O-])c1 (stereo unspecified) | ? | 39.8µM* | ? | -5.6% | 31.6µM* | 31.6µM*
CC(=O)OCC[n+]1c(C)n(-c2ccccc2)c2ccc(Cl)cc21 | -2.3% | ? | 20.8% | 3.6% | 0.6% | 50.1µM*
O=C(NCc1ccc(S(=O)(=O)Nc2ccccc2Cl)s1)c1ccccc1 | -2.5% | -4.3% | 43.4% | 0.5% | 0.4% | 79.4µM*
CC(c1nc2ccccc2c(=O)[nH]1)N1CCOCC1 (stereo unspecified) | -6.2% | -18.8% | -0.7% | 0.9% | -23.9% | 38.6%[12.7 µM]
CN(C)c1ccc(/C=C(\NC(=O)c2ccccc2)C(=O)NCCN2CCOCC2)cc1 | . | -15.2% | 3.2% | 12.1% | -4.6% | 70.8µM*
CC(=O)c1ccc(N2CCN(CC(O)COC(c3ccccc3)c3ccccc3C)CC2)cc1 (stereo unspecified) | . | 4.47µM* | 44.7µM* | ? | 25.1µM* | 8.91µM*
Cc1cc2c(s1)c1cnn(Cc3ccccc3Cl)c(=O)c1n2C | . | -16.4% | . | . | . | .
N#C/C(=C/C1=C(N2CCOCC2)C(=C/c2ccccc2)/CC1)C(=O)Nc1ccccc1F | . | 10µM* | 5.01µM* | . | . | .
OC(COC(c1ccccc1)c1ccccc1)CN1CCN(c2cccc(Cl)c2)CC1 (stereo unspecified) | . | -28.0% | 29.7% | 10.4% | -12.6% | -23.0%
NC(=O)C[C@H](N)c1cn([C@@H](CC(N)=O)C(=O)N2CCNCC2)nn1 | -0.2% | 79.4µM* | -3.6% | . | ? | -14.9%[2.33 µM]
NC(=S)NN=Cc1nccc2ccccc12 | . | 17.8µM* | -5.6%[57 µM] | . | . | .
Clc1ccc(-c2nn3c(-c4cc(-c5ccccc5)n[nH]4)nnc3s2)cc1 | . | 11.5%[57.1 µM] | 9.6%[57 µM] | . | . | .
Cc1ccc(C)c(S(=O)(=O)N2CCN(C(=O)CN3C(=O)C4CC=CCC4C3=O)CC2)c1 (stereo unspecified) | 2.0% | -4.1% | -1.9% | . | 3.9% | 50.1µM*
O=C(NNC(=S)Nc1cccc(C(F)(F)F)c1)c1ccccc1Cl | 8.2% | -28.5% | -13.3% | -2.5% | -16.9% | 3.16µM*
N#Cc1ccccc1Cn1cc(/C=C/[N+](=O)[O-])c2ccccc21 | -16.1% | -23.0% | 6.7% | -28.3% | ? | 50.1µM*
COc1c(C)cc(S(=O)(=O)NCc2ccccn2)c(C)c1C | -1.1%[2.29 µM] | 25.1µM* | 30.8% | 4.0% | 3.9% | -13.9%[0.501 µM]
COc1cc(OC)cc(C(=O)NC(=S)Nc2nnn(C)n2)c1 | -4.8% | ? | ? | 35.5µM* | ? | 10µM*
CCOC(=O)c1c(C)c(-c2ccccc2)n(CC(=O)NC(CC)Cc2ccccc2)c1C (stereo unspecified) | . | 2.5% | 35.6% | . | -15.9% | 19.4%[59 µM]
Cc1cc(/C=N/NC(=O)C(=O)N2CCCC2)c(C)n1-c1cccc(Br)c1 | -5.6% | ? | -2.7% | -18.8% | -9.6% | ?
Cc1ccc(S(=O)(=O)c2c(N)n(CCN3CCOCC3)c3nc4ccccc4nc23)cc1C | 46.4% | 3.5% | 35.0% | -0.9% | 1.9% | 24.0%[12.7 µM]
CC1CCN(C2CCN(C(=O)c3ccccc3F)CC2)CC1 | 8.7% | 0.891µM* | ? | -12.5% | ? | 28.2µM*
